Source: PubChem (several laboratories)
TROY signal inh: inhibitors of TROY-dependent NF-kB signaling; 360,000 compounds, 0.98% hits; Q293 LMP1-TROYcd NF-kB luciferase reporter, 4 h; inhibition, % at 10 µM; AID 1347056;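 active = compounds whose plate-normalised and pattern-corrected inhibition of the luciferase reporter signal at the single screening dose is 50% or more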
Shn3 3UTR inh: reduces Shn3 3'UTR luciferase signal in osteoblasts; Clone20 osteoblast Shn3 3'UTR firefly luciferase, 24 h; inhibition, % at 12.5 µM; 360,000 compounds, 0.52% hits; AID 588674;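 active = mean inhibition of at least 75% with every replicate also reaching 75%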;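 note: 0% = median of neutral control wells and 100% = pilot-screen positive control compound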
HIF-2a inh: blocks HIF-2a reporter activity; 360,000 compounds, 0.72% hits; 786-0 RCC cells HIF-2a reporter, luciferase luminescence, overnight; inhibition, % at 18.8 µM;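 active = inhibition of the luminescence signal of 40% or more relative to plate controls, in a single-dose primary screen at 18.75 µM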
TRPM1 prom inh: MITF TRPM1 promoter inhibition in SK-MEL-5 cells; SK-MEL-5 TRPM1 promoter luciferase, 24 h; inhibition, % at 12.5 µM; 330,000 compounds, 0.83% hits;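 active = mean inhibition across replicates of 60% or more, whatever share of single replicates reaches that level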
TWEAK Fn14 block: inhibitors of TWEAK-Fn14 interaction signaling | AID 1159606 | inhibition, % at 10 µM | TWEAK-stimulated Fn14 reporter cells, luciferase luminescence, 8 h | 360,000 compounds, 2% hits; in the data active = inhibition above about 50%
EBV LMP1 NFkB: reduces LMP1-driven NF-kappaB luciferase signal. LMP1-induced NF-kappaB luciferase reporter cells, luminescence. inhibition, % at 12.5 µM. 350,000 compounds, 0.69% hits; in the data active = inhibition above about 41%;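 note: 0% = neutral control wells and 100% = reference inhibitor control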
Active calls of the source: *; . = no result shown. This is a sample that favours compounds with a hit; in the whole collection about 3.4% have one here.

SMILES | TROY signal inh | Shn3 3UTR inh | HIF-2a inh | TRPM1 prom inh | TWEAK Fn14 block | EBV LMP1 NFkB
Brc1ccc(C2=Nn3c(nnc3-c3n[nH]c4c3CCC4)SC2)cc1 | 20.2 | -24.2 | 21.9 | 16.4 | 59.8* | 26.4
CCCCc1c(O)nc(SCC(=O)Nc2ccc(OC)cc2)n(-c2ccc(C)c(C)c2)c1=O | -8.3 | -27.1 | 7.5 | . | 4.2 | -7.5
COc1cccc(/C=N/NC(=O)c2ccc(-c3ccccc3)cc2)c1O | 4.5 | 91.2* | 12.0 | 69.0* | -24.9 | 57.3*
COC(=O)c1ccc(-n2c(C)cc(C(=O)CCl)c2C)cc1 | 10.3 | 33.3 | 32.7 | 87.3* | 14.6 | 7.3
CC1=C(C(=O)N(C)C)CC(CC(=O)NC2CCCC2)C(=O)N1Cc1ccc(F)cc1 (centres undefined) | -15.0 | -64.4 | 8.4 | . | 2.4 | -7.6
CC(=O)Nc1ccc(S(=O)(=O)Nc2nc3ccccc3nc2N2CCc3ccccc3C2)cc1 | -12.8 | -124.5 | -196.9 | 24.8 | 14.7 | -9.0
CCc1ccc(-c2csc(NC(=O)C3CC(=O)N(c4ccc5c(c4)OCCO5)C3)n2)cc1 (centres undefined) | 48.0 | 26.1 | -4.7 | 6.2 | 74.7* | 25.0
CC(C)C[C@H]1CN(CCCC[C@@H]2CNC(=O)C(=O)N2CCc2ccccc2)C(=O)C(=O)N1CCc1ccc(O)cc1 | -1.2 | . | -11.2 | . | -1.2 | .
CC1(C)OC(=O)C2=C(C[C@@H](CCc3ccccc3)O[C@H]2CCc2cccc(Cl)c2)O1 | -17.3 | . | -6.8 | . | -9.0 | .
N/C(=N\OC(=O)c1ccc(Cl)c(Cl)c1)c1ccccn1 | 39.1 | 4.6 | -110.7 | 1.6 | 80.0* | -17.8
Oc1ccc(Br)cc1-c1nc2cnccn2c1NC1CCCCC1 | 5.8 | -8.6 | 25.3 | -7.5 | 28.3 | -19.9
CCCOc1ccc(C(CC(=O)O)NC(=O)c2sc3ccccc3c2Cl)cc1 (centres undefined) | -12.0 | -10.1 | 9.4 | 4.0 | -1.7 | -6.4
O=C(Nc1cccc(Cl)c1)Nc1cccc(C(=O)O)c1 | -50.6 | 21.6 | -17.4 | 30.4 | -2.7 | 42.5*
COc1ccc(NC(=O)CN(c2ccccc2)S(=O)(=O)c2ccccc2)c(OC)c1 | -9.2 | 7.1 | 21.5 | -5.8 | 7.3 | 0.1
O=C(Nc1ccc(Cl)cc1)Nc1nnc(CSc2ccc(Cl)cc2)s1 | -0.5 | 26.9 | -26.6 | -3.1 | 63.9* | 11.4
COc1ccc(-c2csc(NC3OC(=O)c4c3ccc(OC)c4OC)n2)cc1OC (centres undefined) | 12.5 | . | 13.6 | 23.2 | 66.9* | 16.2
COc1ccc(/C=C2\SC(=S)N(CCCC(=O)Nc3ccccn3)C2=O)cc1OC | 24.1 | 5.2 | 40.0* | -9.4 | 52.2* | 0.9
CCc1c(N)nc(N)nc1Nc1ccccc1C | 0.8 | 43.3 | 9.1 | 1.8 | 20.9 | 5.1
O=C(CCS(=O)(=O)c1ccc(Cl)cc1)N1CCCc2ccccc21 | 64.9* | -33.7 | -57.4 | -5.7 | 53.1* | -2.2
COC(=O)COc1ccc(S(=O)(=O)N2CCCCCC2)cc1C | 4.9 | -28.3 | 18.5 | -1.9 | 36.5 | 2.7
N/C(=N\OC(=O)c1ccc(Cl)cc1)c1ccccn1 | 69.7* | 28.7 | -3.5 | -18.2 | 101.2* | 35.3
CCCc1[nH]nc2c1C(C1CCCCC1)C(C#N)=C(N)O2 (centres undefined) | 6.6 | -59.7 | 29.4 | 2.9 | 54.7* | -3.7
COC(=O)c1c(C)oc2ccc(N(C(=O)c3ccncc3)S(=O)(=O)c3ccc4ccccc4c3)cc12 | 53.0* | 33.7 | 19.1 | 10.1 | 57.1* | 8.3
Cc1ccc(C(O)c2ncc(-c3cccc(C(F)(F)F)c3)[nH]2)cc1 (centres undefined) | 6.1 | 4.5 | -6.4 | . | 2.2 | .
O=S(=O)(c1ccc2c(c1)OCCO2)N1CCC(c2nc3ccccc3s2)CC1 | 43.2 | -3.5 | -0.7 | 0.1 | 53.1* | 9.4
SMILES | TROY signal inh | Shn3 3UTR inh | HIF-2a inh | TRPM1 prom inh | TWEAK Fn14 block | EBV LMP1 NFkB
Fc1ccc(NC(=S)NCc2ccccc2)cc1 | 13.4 | 47.1 | -14.7 | . | 106.5* | -0.6
O=C(CCl)NCCNC(=O)c1cc(OCC(F)(F)F)ccc1OCC(F)(F)F | -11.1 | 3.6 | 9.5 | 10.2 | 13.0 | -18.6
CCCC(=O)NC(c1ccc(OC)cc1)c1c(O)ccc2ccccc12 (centres undefined) | 4.2 | 0.0 | 27.5 | 21.7 | 21.9 | -8.2
Cc1ccc(NC(=O)CSc2ccccc2)cc1S(=O)(=O)N1CCCCC1 | 17.2 | 10.9 | -16.5 | -0.7 | 18.1 | 5.9
COCC1CCCCN1C(=O)c1ccc2nc(Cc3ccc(OC)c(OC)c3)oc2c1 (centres undefined) | -10.2 | 26.4 | -32.8 | -19.0 | -0.7 | 2.7
c1ccc(-c2nnc(-c3ccccn3)s2)nc1 | 27.8 | -1.5 | -33.8 | 20.5 | 80.9* | 46.8*
CCOC(=O)NNC(=O)CCn1c2c(c3ccccc31)CCCC2 | 46.6 | -5.6 | 23.6 | -7.8 | 59.3* | 14.1
Cc1ccccc1N(Cc1cc(=O)[nH]c2ccccc12)C(=O)C(C)C | 3.3 | 6.7 | 15.2 | -1.0 | 1.4 | -3.3
CCOc1ccccc1N1CCN(C(=O)c2ccc3c(c2)OCO3)CC1 | -11.1 | 3.4 | -5.1 | -5.3 | 9.4 | -7.1
Cc1ccc(/C=N/N2CCN(C3c4ccccc4-c4ccccc43)CC2)s1 | 53.7* | 11.4 | 11.6 | -4.1 | 61.6* | -2.7
O=c1c2cc([N+](=O)[O-])ccc2sn1-c1ccccc1 | -94.5 | -44.6 | -239.7 | . | -32.9 | -1.1
N#CCc1ccc(NC(=O)c2cc(S(=O)(=O)N3CCOCC3)ccc2Cl)cc1 | 0.0 | 8.3 | 14.2 | 4.7 | 24.6 | 0.5
CCOc1ccc(NC(=O)NNC(=O)c2cc3ccccc3cc2O)cc1 | 52.3* | -7.6 | 11.5 | 6.1 | 54.8* | 3.7
CCn1c2ccccc2c2cc(/C=N/n3c(-c4cc(C)[nH]n4)n[nH]c3=S)ccc21 | 36.6 | 5.2 | 19.4 | 12.2 | -1.8 | 87.0*
Cc1csc(NC(=O)c2ccc(C)c([N+](=O)[O-])c2)n1 | 16.8 | -0.1 | -105.9 | -6.6 | 68.2* | -17.5
O=C(CSc1nnc(-c2ccccc2)o1)c1ccc2c(c1)OCCO2 | 58.7* | -15.6 | -9.5 | 27.8 | 20.4 | -9.0
O=C(OCC(=O)N1CCc2ccccc21)c1ccccc1[N+](=O)[O-] | 49.9 | 5.8 | -170.6 | -27.8 | 59.7* | -33.2
Cc1ccc(CNC(=O)CN2NS(=O)(=O)c3ccccc3C2=O)cc1 | -16.9 | -13.5 | 3.6 | . | -15.0 | -2.2
COc1ccc(C(=O)NOCc2ccccc2)cc1 | 47.1 | -56.4 | -16.8 | 18.5 | 86.0* | 48.1*
CN(Cc1ccccc1)C(=O)c1cccc(NC(=O)Cc2cccc([N+](=O)[O-])c2)c1 | 14.7 | 19.9 | -17.3 | -7.0 | 12.8 | 0.2
Cc1noc(C)c1C(=O)N(CC(=O)Nc1ccc(Cl)c(C(F)(F)F)c1)Cc1ccco1 | -1.7 | -14.6 | 9.0 | 3.2 | 23.9 | 0.2
Nc1ccc(Oc2ccccc2-c2ccccc2)cc1 | 68.5* | . | 91.0* | 66.2* | 82.5* | 29.4
CCOC(=O)/C=C/C(=O)Nc1ccc(S(=O)(=O)Nc2c(C)cc(C)cc2C)cc1 | 50.3* | 12.5 | 30.6 | -0.4 | 27.0 | -11.9
COC(=O)Nc1ccc(S(=O)(=O)N2CCCc3ccccc32)cc1 | 27.9 | -1.2 | -8.2 | 7.0 | 52.8* | 15.9
CC(C)C1Cc2[nH][nH]c(=O)c2C(C2CC2)O1 (centres undefined) | -2.3 | . | 7.9 | . | 27.9 | .
